Assays:
[1] = target: T1, Aspartate--tRNA(Asp/Asn) ligase (Mycobacterium tuberculosis (strain ATCC 25618 / H37Rv)) (UniProt P9WFW3); assay: Assay for Asp RNA synthetase-1 from Mycobacterium tuberculosis; format: functional; set-up: scale not given: direction of the effect not stated beside the values; conditions: 30 µM; further: in the data most compounds retested in dose-response had high values
T1 sequence (whole entry): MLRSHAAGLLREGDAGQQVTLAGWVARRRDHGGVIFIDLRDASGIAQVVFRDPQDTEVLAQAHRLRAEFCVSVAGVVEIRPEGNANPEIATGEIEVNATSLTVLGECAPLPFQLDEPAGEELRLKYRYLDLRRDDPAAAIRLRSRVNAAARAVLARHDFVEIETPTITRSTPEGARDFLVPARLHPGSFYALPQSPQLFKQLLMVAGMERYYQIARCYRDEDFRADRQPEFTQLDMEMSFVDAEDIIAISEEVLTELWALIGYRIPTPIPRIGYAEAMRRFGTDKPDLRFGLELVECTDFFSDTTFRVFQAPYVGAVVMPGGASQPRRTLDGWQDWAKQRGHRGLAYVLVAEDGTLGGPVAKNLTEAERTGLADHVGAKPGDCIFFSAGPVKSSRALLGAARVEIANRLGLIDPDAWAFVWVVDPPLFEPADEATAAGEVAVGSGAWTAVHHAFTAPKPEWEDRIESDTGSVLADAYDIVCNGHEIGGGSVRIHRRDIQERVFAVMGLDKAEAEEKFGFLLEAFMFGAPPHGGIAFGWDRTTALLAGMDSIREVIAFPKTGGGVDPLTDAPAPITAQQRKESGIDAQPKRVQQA

[2] = target: Shiga toxin 2 (Escherichia coli O157:H7) (UniProt P09385+P09386); assay: E. coli 0.157:H7 Shiga Toxin SOP - stx2 screening assay; format: functional; set-up: scale not given: direction of the effect not stated beside the values; conditions: 30 µM

For `Cc1nnc(N2CCC(CS(N)(=O)=O)CC2)c(C#N)c1C`, the Percent Effect [1] was 6.31% and the Percent Effect [2] was 21.6%.
Work on `CCCn1[nH]cc/c1=N\C(=O)CN1CCOC(Cn2cc(C)cn2)C1` (stereo not given) yielded a Percent Effect [1] of -3.84% and a Percent Effect [2] of 8.34%.
`CN1CCCCC1c1ncc2c(n1)CCN(Cc1ccccc1Cl)C2` (stereo not given) showed a Percent Effect [1] of 3.02% and a Percent Effect [2] of -22.5%.
For `O=C(Nc1ccccc1)c1nn(C2CCS(=O)(=O)C2)c2c1CCCC2` (stereo not given), the Percent Effect [1] was 0.629% and the Percent Effect [2] was 4.6%.
`Cc1cc(C)nc(CCNC(=O)C(c2ccc(F)cc2)N(C)C)n1` (stereo not given) showed a Percent Effect [1] of -1.5% and a Percent Effect [2] of -52.8%.
`O=S1(=O)c2ccccc2C2(CCN(Cc3ccccc3)C2)N1CC1CC1` (stereo not given) was tested, and the Percent Effect [1] was -4.07% and the Percent Effect [2] was 12.3%.
With `CC(C)(C)c1n[nH]c(C2CN(C(=O)CCC3CC3)CCO2)n1` (stereo not given) the Percent Effect [1] was -3.75% and the Percent Effect [2] was 11.1%.
In the case of `COc1c(C2CCCN2C(=O)c2csc(C(C)C)n2)c(C)nn1C` (stereo not given), the Percent Effect [1] is reported as 5.31% and the Percent Effect [2] is reported as 4.42%.
For `CC(=O)NCc1ccc(C(=O)N2CCCCC2Cn2cccn2)o1` (stereo not given), the Percent Effect [1] was 0.175% and the Percent Effect [2] was -2.7%.
`CN1CCOC(CNC(=O)CCCOCCc2ccccc2)C1` (stereo not given) showed a Percent Effect [1] of -3.72% and a Percent Effect [2] of 1.69%.
In the case of `CCc1nc(C2CCCN(C(=O)CCn3ccccc3=O)C2)no1` (stereo not given), the Percent Effect [1] is reported as -0.767% and the Percent Effect [2] is reported as 7.71%.
With `CN(C)c1cc(C(=O)N2CCN(S(C)(=O)=O)CC2)ccn1` the Percent Effect [1] was -0.122% and the Percent Effect [2] was -36.9%.
`O=C([C@H]1C[C@@H]2CCN(C3CCOCC3)C[C@@H]2O1)N1CCOCC1` gave a Percent Effect [1] of 1.17% and a Percent Effect [2] of -10.3%.
`O=C(NCCCO)C1CC(=O)N(c2n[nH]c3cccc(F)c23)C1` (stereo not given) gave a Percent Effect [1] of 0.29% and a Percent Effect [2] of -34.7%.
`COc1c(C2CCCN2C(=O)c2c[nH]c3ncccc23)c(C)nn1C` (stereo not given) was tested, and the Percent Effect [1] was -1.25% and the Percent Effect [2] was -20.6%.
`Cc1nn2cccnc2c1C(=O)N1CCCC(n2ccnc2)C1` (stereo not given) gave a Percent Effect [1] of 6.28% and a Percent Effect [2] of -29.8%.
`Cc1cc(C)n(-c2ccc(CNCc3ccc(OC(C)C)cc3)cn2)n1` was tested, and the Percent Effect [1] was -4.39% and the Percent Effect [2] was 29.5%.
For `CC(NC(=O)C1=NN(C)C(=O)CC1)c1ccc(Cl)cc1Cl` (stereo not given), the Percent Effect [1] was -11.1% and the Percent Effect [2] was -19.3%.
In the case of `COc1ccc(CNC(=O)NCC2CCOC2)c(C(F)(F)F)c1` (stereo not given), the Percent Effect [1] is reported as -4.04% and the Percent Effect [2] is reported as -3.72%.
With `Cn1cc(CN2CCn3cc(CNC(=O)c4cccn4C)nc3C2)cn1` the Percent Effect [1] was 2.49% and the Percent Effect [2] was -19.5%.
Work on `Cc1cnn(CC2CCCN2CC(=O)Nc2nc(C)cs2)c1` (stereo not given) yielded a Percent Effect [1] of 1.62% and a Percent Effect [2] of -8.49%.
For `Cc1nnc(N2CCOC(Cn3cccn3)C2)c(C#N)c1C` (stereo not given), the Percent Effect [1] was 3.88% and the Percent Effect [2] was 19.5%.
Molecule `O=c1nc(SCc2cccnc2)c2c(n1CCO)CCC2` has a Percent Effect [1] of -12% and a Percent Effect [2] of 13.4%.
Work on `Cc1nc(N2CCN(C(=O)C3CC3)CC2)c2c(n1)c(C)nn2C` yielded a Percent Effect [1] of -2.18% and a Percent Effect [2] of -35.4%.
`CCc1nc2ccccc2c(=O)n1CC1(O)CCN(S(C)(=O)=O)CC1` was tested, and the Percent Effect [1] was 4.54% and the Percent Effect [2] was -2.21%.
With `CCc1nc(CN2CCN(c3ncnc4cc(F)ccc34)CC2)no1` the Percent Effect [1] was -1.46% and the Percent Effect [2] was -69.6%.
`CCOCCN1CCn2c(C)nnc2C1` was tested, and the Percent Effect [1] was 1.76% and the Percent Effect [2] was -30.6%.
With `Cc1cc(CN2CCN(C(=O)C(C)C)[C@@H]3CS(=O)(=O)C[C@@H]32)ccc1F` the Percent Effect [1] was 2.51% and the Percent Effect [2] was -10.2%.
`CCc1c(C(=O)NCC2CCS(=O)(=O)C2)cnn1-c1ccc(C)cc1` (stereo not given) showed a Percent Effect [1] of -1.8% and a Percent Effect [2] of -0.796%.
In the case of `Cc1cc(C(N)=O)ccc1NC(=O)c1nc(N2CCCC2)ncc1Cl`, the Percent Effect [1] is reported as 1.84% and the Percent Effect [2] is reported as -35.5%.
`O=C(Cc1ccccc1F)N1CCN(C(=O)c2cccc(F)c2)CC1` was tested, and the Percent Effect [1] was 23.6% and the Percent Effect [2] was -39.5%.
Molecule `CCN(CC)C(=O)c1ccn(COc2cc(C)cc(C)c2)n1` has a Percent Effect [1] of -7.43% and a Percent Effect [2] of -39.1%.
Work on `COc1cc(C(=O)N2CCCS2(=O)=O)cc(Cl)c1OC` yielded a Percent Effect [1] of -11.2% and a Percent Effect [2] of -4.54%.
For `CCCc1cc(=O)[nH]c2nnc(SCC(=O)NCc3ccc(C)cc3)n12`, the Percent Effect [1] was -7.99% and the Percent Effect [2] was 2.17%.
With `Cc1nc(CN2C(=O)COC3(CCN(Cc4ccco4)CC3)C2C)cs1` (stereo not given) the Percent Effect [1] was -2.99% and the Percent Effect [2] was -19.9%.
`CCc1ncc2c(n1)CN(Cc1nc(-c3ccsc3)no1)CC2` showed a Percent Effect [1] of -0.759% and a Percent Effect [2] of 13.8%.
In the case of `O=C(c1cc(COc2ccc3c(c2)OCO3)[nH]n1)N1CC=CC1CO` (stereo not given), the Percent Effect [1] is reported as 1.75% and the Percent Effect [2] is reported as -30.9%.
For `Cc1ccc(=O)n(CC2(O)CCN(Cc3ccsc3)CC2)n1`, the Percent Effect [1] was -3.38% and the Percent Effect [2] was 12.7%.
`CS(=O)(=O)c1ccc(OCCNCc2cccc(F)c2)cc1` was tested, and the Percent Effect [1] was -5.13% and the Percent Effect [2] was -38.6%.
Work on `CSc1cc2c(cc1NC(=O)NCC(C)(C)C(N)=O)OCCO2` yielded a Percent Effect [1] of 0.408% and a Percent Effect [2] of -1.68%.
`Cn1ncc2c1C(COCC1CC1)CN(Cc1ccc(F)cc1)C2` (stereo not given) was tested, and the Percent Effect [1] was -2.09% and the Percent Effect [2] was -5.43%.
Molecule `O=S(=O)(CCNC1CCc2ncnn2C1)c1ccccc1` (stereo not given) has a Percent Effect [1] of 1.06% and a Percent Effect [2] of -24.1%.
For `CCCn1ncc2c(C(=O)Nc3cnn(CC)c3C)cc(C3CC3)nc21`, the Percent Effect [1] was -1.49% and the Percent Effect [2] was -0.924%.
With `COCCn1ccc(=O)c(OCC(=O)Nc2ccccc2)c1C` the Percent Effect [1] was -0.61% and the Percent Effect [2] was -38%.
`CC(=O)N1CCCC1c1nccnc1Nc1cccc(C)n1` (stereo not given) was tested, and the Percent Effect [1] was 1.07% and the Percent Effect [2] was -5.74%.
